Source: PubChem BioAssay (Tox21)
Results filed as inconclusive are left out. Activity calls are given as the source filed them. Calls follow the shape of the full dose curve.

test system: not listed separately; assay: qHTS assay to identify small molecule agonists of the AP-1 signaling pathway (AID 1159526); conditions: ME-180 (cervical carcinoma) AP-1-bla reporter, beta-lactamase FRET ratio, 5 h; series mostly up to 76.8 µM; activation: at the top concentration
% is scaled to controls: 0 for no effect and ±100 for the full control effect.

SMILES | activation
C=CCN1CCc2nc(N)sc2CC1 | 3% [at 35.3 µM] (inactive)
O=C(O)Cc1c(Cl)ccc(Cl)c1Cl | -3.51% (inactive)
CCCCCCCCCCCCCC(=O)OCC | 0.0689% (inactive)
CC(=O)OCC(=O)[C@@]1(O)CC[C@H]2[C@@H]3CCC4=CC(=O)C=C[C@]4(C)[C@H]3[C@@H](O)C[C@@]21C | 6.39% [at 35.3 µM] (inactive)
Cc1cc(N)no1 | 17.8% (inactive)
O=c1c(O)c(O)c1=O | -6.93% (inactive)
CC/C=C/CCCCCCCCCCOC(C)=O | -1.59% (inactive)
N=C(N)N | 0.768% [at 35.3 µM] (inactive)
CC(=O)Oc1ccc(C(C)=O)cc1 | -4.51% (inactive)
CC(=O)c1c(C)cc(C(C)(C)C)cc1C | 0.0973% (inactive)
CN(C)CCc1c[nH]c2ccc(C[C@H]3COC(=O)N3)cc12 | -2.59% [at 35.3 µM] (inactive)
O=C(O)/C=C(\CC(=O)O)C(=O)O | 4.23% [at 35.3 µM] (inactive)
CC(C)(O)c1ccc(C(C)(C)O)cc1 | -1.93% (inactive)
Nc1cc(S(=O)(=O)O)ccc1O | 8.52% (inactive)
CC(=O)Nc1ccc(S(=O)(=O)Nc2cc(C)on2)cc1 | 8.37% [at 35.3 µM] (inactive)
CC(O)CCCCn1c(=O)c2c(ncn2C)n(C)c1=O (stereo unspecified) | -0.133% [at 35.3 µM] (inactive)
CCC(C)c1nccnc1OC (stereo unspecified) | -6.94% (inactive)
CN(C)c1cc(NC(=O)CNC(C)(C)C)c(O)c2c1C[C@H]1C[C@H]3[C@H](N(C)C)C(=O)C(C(N)=O)=C(O)[C@@]3(O)C(=O)C1=C2O | -0.995% [at 35.3 µM] (inactive)
CC1(C)CC(N)CC(C)(C)N1 | -1.78% (inactive)

SMILES | activation
C/C=C(\C)C(=O)OC/C=C(\C)CCC=C(C)C | -3.03% (inactive)
COC(=O)c1cc(Cl)c(NC(C)=O)cc1OC | 3.66% [at 35.3 µM] (inactive)
O=C(c1ccccc1)c1cccc(O)c1 | 9.56% (inactive)
C=C(C)C(=O)OCCCC | -4.49% (inactive)
CN(C)CCc1c[nH]c2ccc(CS(=O)(=O)N3CCCC3)cc12 | -1.57% [at 35.3 µM] (inactive)
Cc1ccc(O)c([N+](=O)[O-])c1 | -1.75% (inactive)
C[C@]12C=CC(=O)C=C1[C@@H](F)C[C@@H]1[C@@H]2[C@@H](O)C[C@@]2(C)[C@H]1CC[C@]2(O)C(=O)CO | 4.24% [at 35.3 µM] (inactive)
Cc1ccccc1OCC(=O)O | 1.37% (inactive)
Cc1ccc(N)nc1 | -0.528% (inactive)
Cc1cc(C)c(C)c(C)c1 | -4.29% (inactive)
CCCC(=O)OC | -0.0805% (inactive)
O=S(=O)(O)c1ccc(Cl)cc1 | -4.77% (inactive)
CN(C)c1ccncc1 | 0.644% (inactive)
CC(O)C(CO)C(C)O (stereo unspecified) | -2.42% (inactive)
CC1(C)S[C@@H]2[C@H](NC(=O)Cc3ccccc3)C(=O)N2[C@H]1C(=O)O (tested in a mixture with another compound) | 3.87% [at 35.3 µM] (inactive)
CN1CCN(C(=O)C2CCCCC2)CC1 | -0.781% [at 35.3 µM] (inactive)
C=CCCCCCCCCCCCCCC | -3.84% [at 15.8 µM] (inactive)
CC(C)(C)C(=O)CCc1ccc(Cl)cc1 | -0.682% (inactive)
CCCc1ncc(C(=O)O)s1 | -1.23% [at 35.3 µM] (inactive)

target: Retinoic acid receptor RXR-alpha (Homo sapiens) (UniProt P19793); assay: qHTS assay to identify small molecule agonists of the RXR signaling pathway (AID 1159527); conditions: HEK293T RXRa-UAS-bla, beta-lactamase ratio, 16 h; series mostly up to 76.8 µM; activation: at the top concentration; also: nearly all actives have a fitted effect of over 35% in size; also: potency is read from the fitted curve at half-maximal effect
Sequence (P19793 whole entry, looked up): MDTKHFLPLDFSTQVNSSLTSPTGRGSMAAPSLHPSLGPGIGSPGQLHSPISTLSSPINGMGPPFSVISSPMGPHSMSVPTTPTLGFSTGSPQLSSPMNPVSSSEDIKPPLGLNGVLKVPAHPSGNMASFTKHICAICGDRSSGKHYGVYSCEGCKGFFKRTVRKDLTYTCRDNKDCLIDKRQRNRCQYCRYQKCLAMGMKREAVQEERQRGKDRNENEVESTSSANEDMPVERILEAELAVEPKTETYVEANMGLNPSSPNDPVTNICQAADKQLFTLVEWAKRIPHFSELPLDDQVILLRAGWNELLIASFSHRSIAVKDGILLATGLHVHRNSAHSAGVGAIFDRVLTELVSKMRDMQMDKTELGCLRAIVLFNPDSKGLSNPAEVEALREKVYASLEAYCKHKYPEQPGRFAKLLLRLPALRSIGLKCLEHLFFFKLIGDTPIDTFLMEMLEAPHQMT
In short: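 16 hr incubation of compound-treated RXR-alpha-UAS-bla HEK 293T cells (2% charcoal-stripped FBS, 37 C) preceded a 2 hr room-temperature LiveBLAzer FRET substrate step and blue/green fluorescence measurement.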

SMILES | activation | Potency
C=CCN1CCc2nc(N)sc2CC1 | 4.94% [at 35.3 µM] (inactive) | –
O=C(O)Cc1c(Cl)ccc(Cl)c1Cl | -0.216% (inactive) | –
CCCCCCCCCCCCCC(=O)OCC | 9.19% (inactive) | –
CC(=O)OCC(=O)[C@@]1(O)CC[C@H]2[C@@H]3CCC4=CC(=O)C=C[C@]4(C)[C@H]3[C@@H](O)C[C@@]21C | 5.93% [at 35.3 µM] (inactive) | –
Cc1cc(N)no1 | 1.95% (inactive) | –
O=c1c(O)c(O)c1=O | 0.752% (inactive) | –
CC/C=C/CCCCCCCCCCOC(C)=O | 8.43% (inactive) | –
N=C(N)N | 1.71% [at 35.3 µM] (inactive) | –
CC(=O)Oc1ccc(C(C)=O)cc1 | 5.67% (inactive) | –
CC(=O)c1c(C)cc(C(C)(C)C)cc1C | 4.77% (inactive) | –
CN(C)CCc1c[nH]c2ccc(C[C@H]3COC(=O)N3)cc12 | -2.74% [at 35.3 µM] (inactive) | –
O=C(O)/C=C(\CC(=O)O)C(=O)O | 6.43% [at 35.3 µM] (inactive) | –
CC(C)(O)c1ccc(C(C)(C)O)cc1 | -1.46% (inactive) | –
Nc1cc(S(=O)(=O)O)ccc1O | -3.62% (inactive) | –
CC(=O)Nc1ccc(S(=O)(=O)Nc2cc(C)on2)cc1 | 4.64% [at 35.3 µM] (inactive) | –
CC(O)CCCCn1c(=O)c2c(ncn2C)n(C)c1=O (stereo unspecified) | 4.48% [at 35.3 µM] (inactive) | –
CCC(C)c1nccnc1OC (stereo unspecified) | 3.55% (inactive) | –
CN(C)c1cc(NC(=O)CNC(C)(C)C)c(O)c2c1C[C@H]1C[C@H]3[C@H](N(C)C)C(=O)C(C(N)=O)=C(O)[C@@]3(O)C(=O)C1=C2O | 2.86% [at 35.3 µM] (inactive) | –
CC1(C)CC(N)CC(C)(C)N1 | 3.99% (inactive) | –

SMILES | activation | Potency
C/C=C(\C)C(=O)OC/C=C(\C)CCC=C(C)C | – | 21.9 µM (active)
COC(=O)c1cc(Cl)c(NC(C)=O)cc1OC | 6.55% [at 35.3 µM] (inactive) | –
O=C(c1ccccc1)c1cccc(O)c1 | -9.97% (inactive) | –
C=C(C)C(=O)OCCCC | 1.78% (inactive) | –
CN(C)CCc1c[nH]c2ccc(CS(=O)(=O)N3CCCC3)cc12 | 1.93% [at 35.3 µM] (inactive) | –
Cc1ccc(O)c([N+](=O)[O-])c1 | -18.2% (inactive) | –
C[C@]12C=CC(=O)C=C1[C@@H](F)C[C@@H]1[C@@H]2[C@@H](O)C[C@@]2(C)[C@H]1CC[C@]2(O)C(=O)CO | 3.39% [at 35.3 µM] (inactive) | –
Cc1ccccc1OCC(=O)O | 4.52% (inactive) | –
Cc1ccc(N)nc1 | -8.01% (inactive) | –
Cc1cc(C)c(C)c(C)c1 | 4.37% (inactive) | –
CCCC(=O)OC | 3.96% (inactive) | –
O=S(=O)(O)c1ccc(Cl)cc1 | 1.58% (inactive) | –
CN(C)c1ccncc1 | -0.949% (inactive) | –
CC(O)C(CO)C(C)O (stereo unspecified) | -1.94% (inactive) | –
CC1(C)S[C@@H]2[C@H](NC(=O)Cc3ccccc3)C(=O)N2[C@H]1C(=O)O (tested in a mixture with another compound) | -7.86% [at 35.3 µM] (inactive) | –
CN1CCN(C(=O)C2CCCCC2)CC1 | 11.8% [at 35.3 µM] (inactive) | –
C=CCCCCCCCCCCCCCC | -0.752% [at 15.8 µM] (inactive) | –
CC(C)(C)C(=O)CCc1ccc(Cl)cc1 | 0.158% (inactive) | –
CCCc1ncc(C(=O)O)s1 | 4.81% [at 35.3 µM] (inactive) | –
